High-throughput results (PubChem BioAssay)
Tau fluor counter: counter-screen for tau fibril formation inhibitors; Potency, µM (series often up to 57.7 µM), for the others: top-dose activity change, negative = decrease; tau K18 P301L Alexa594 fluorescence, heparin fibrillization; AID 1463; 0.93% of 280,000 active; further: potency means the concentration at half of the fitted maximal effect; nearly all actives have a fitted effect of over 55% in size
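Human tau K18 P301L (15 uM unlabeled, 0.24 uM Alexa 594-labeled) in 100 mM sodium acetate pH 7 with 20 uM heparin, 6 hr at 37 C. ThT 30 uM added, 1 hr ambient; Alexa 594 FP and total fluorescence read at 555/632 nm.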
Tau fibril FP: inhibitors of human tau fibril formation; K18 P301L tau heparin fibrillization, Alexa594 FP, 6 h; Potency, µM (doses to about 57.7 µM), for inactives: at the top dose activity, negative = inhibition, hits mostly inhibitors; 0.39% of 280,000 active; AID 1468; further: potency means the concentration at half of the fitted maximal effect; nearly all actives have a fitted effect of over 55% in size
Target sequence (P10636 561-689 P618L limits assumed): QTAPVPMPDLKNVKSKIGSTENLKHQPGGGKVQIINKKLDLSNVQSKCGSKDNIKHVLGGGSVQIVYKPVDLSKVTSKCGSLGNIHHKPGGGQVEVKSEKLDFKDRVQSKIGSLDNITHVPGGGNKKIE
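Recombinant K18 P301L […], labeled with Alexa 594 at 0.24 uM over 15 uM unlabeled; heparin inducer 20 uM final; 37 C, 6 hr; FP endpoint.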
Tau fibril ThT: inhibitors of human tau fibril formation, thioflavin T binding. recombinant tau K18 P301L (four-repeat tau fragment), heparin-induced fibrillization, ThT fluorescence. Potency, µM (highest dose often 57.4 µM), for inactives: top-dose activity, negative = inhibition, actives largely listed as inhibitors. 2.1% of 270,000 active. AID 1460; further: potency means the concentration at half of the fitted maximal effect; nearly all actives have a fitted effect of over 55% in size
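Heparin-induced fibrillization of the P301L-mutant K18 repeat-domain fragment of human tau was followed by ThT binding in quantitative high-throughput format.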
KDM4E inh: blocks human JMJD2E demethylase activity; B2RXH2; JMJD2E catalytic domain, FDH-coupled NADH fluorescence (FDH is formaldehyde dehydrogenase); Potency, µM (doses to about 57.1 µM), for inactives: at the highest dose activity change, negative = inhibition, hits mostly inhibitors; 1.6% of 230,000 active; AID 2147; active means well fitted inhibition curve with a large enough effect, not every such curve was filed as active; inconclusive means small, poorly fitted or top-dose-only effect, or another doubt; inactive means no such curve, though single readings can be large or run the other way;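 further: potency means the concentration at half of the fitted maximal effect; 0% = wells with enzyme and -100% = buffer wells without enzyme; nearly all actives have a fitted effect of over 50% in size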
PNC inhibitor: perinucleolar compartment assembly inhibition; PC3M PTB-GFP, PNC prevalence imaging, 16 h; active compounds read low; activity change (PNC), negative = inhibition, % at 10 µM; 3.1% of 140,000 active;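 active means readout at or below -70, meaning at least 70% loss of cells showing the perinucleolar compartment, a nuclear body marking cancer cells; inconclusive means readout between -30 and a set limit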;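 further: plate controls were DMSO wells for no effect and camptothecin positive control wells for full effect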
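Read-out is percentage of cells bearing a perinucleolar compartment, from automated 20x imaging of fixed, Hoechst-stained PC3M PTB-GFP cells. Cells were seeded 4 h, then exposed 16 h to compound (23 nl of library stock) in duplicate plates.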
NPSR antagonist: antagonists of human neuropeptide S receptor cAMP signaling. Q6W5P4. CHO-NPSR cells, cAMP TR-FRET, antagonist mode. 1% of 220,000 active. Potency, µM (series often up to 38.3 µM), for the others: at the top dose activity change, negative = inhibition, most hits filed as inhibitors; further: potency means the concentration at half of the fitted maximal effect; nearly all actives have a fitted effect of over 50% in size
Target sequence (Q6W5P4 whole entry, looked up): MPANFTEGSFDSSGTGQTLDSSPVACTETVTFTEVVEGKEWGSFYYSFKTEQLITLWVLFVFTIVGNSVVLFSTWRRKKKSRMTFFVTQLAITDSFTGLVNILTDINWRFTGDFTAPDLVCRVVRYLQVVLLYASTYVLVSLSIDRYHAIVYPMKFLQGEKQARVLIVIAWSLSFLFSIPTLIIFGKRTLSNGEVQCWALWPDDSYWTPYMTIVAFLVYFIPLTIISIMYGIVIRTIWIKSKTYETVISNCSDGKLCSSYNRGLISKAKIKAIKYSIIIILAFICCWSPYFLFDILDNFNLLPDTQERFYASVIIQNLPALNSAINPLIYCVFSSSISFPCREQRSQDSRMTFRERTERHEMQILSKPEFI
* = called active by the depositor; ? = inconclusive; . = no result given; [ ] = another dose, or the depositor's remark. Hits are enriched below; roughly 5.1% of the tested compounds scored in any of these assays. Unless noted, the call rests on the fitted dose curve; in most records, active means well fitted curve in the direction sought with a large enough effect; inconclusive means small, poorly fitted or top-dose-only effect, or another doubt; inactive means no such curve, though single readings can be large; an effect the other way counts as inactive or inconclusive. Unless noted, on the % scale 0 is the no-effect control and ±100 the full control effect.

SMILES | Tau fluor counter | Tau fibril FP | Tau fibril ThT | KDM4E inh | PNC inhibitor | NPSR antagonist
Cc1ccc(O)c(N=Cc2sc3ccccc3c2Cl)c1 | -10% | -4% | ? | 25µM* | 4 | -7%
CN(C)c1ccc(NC(=O)c2cccc(C(=O)Nc3ccc(N(C)C)cc3)n2)cc1 | ? | 6% | 16µM* | -19% | 119 | -7%
Cc1ccc(NC(=O)Nc2cccs2)c(Cl)c1 | ? | 6% | ? | -8% | ? | -22%[46.1 µM]
Nc1nc(Nc2cccc(Cl)c2)nc(NCc2ccco2)c1[N+](=O)[O-] | ? | 28µM* | ? | -7% | . | 44%
C=C(C(C)=O)C(O)/C=C/c1ccco1 (stereo not given) | -11% | ? | ? | -4% | . | .
O=C1c2ccccc2C(=O)c2c1cccc2N1CCCC1 | ? | ? | 14µM* | 3% | 1 | -17%
O=C(c1cccc(Cl)c1)N(Cc1ccco1)Cc1ccccc1Cl | -20% | -4% | -17% | . | . | .
O=Nc1ccc(O)c2ncccc12 | -29% | ? | ? | 25µM* | . | ?
CCOc1cc(NC(=S)Nc2cccc(OC)c2)c(OCC)cc1NC(=O)C1CC1 | -26% | 5% | ? | -10% | -106* | -21%[46.1 µM]
CCOc1cccc(C(=O)N(Cc2ccc(N(C)C)cc2)CC2CCCO2)c1 (stereo not given) | -8% | 8% | -9% | . | . | .
CCOc1ccccc1CNC(=O)C1CCN(S(=O)(=O)c2c(C)noc2/C=C/c2ccc(C)cc2)CC1 | -6% | -13% | 13% | . | . | .
Cc1ccc(OC(C)c2nnc(N)s2)cc1Cl (stereo not given) | 2% | 1% | 5% | 4% | -14 | 10%[46.1 µM]
CNC(=O)c1c(NC(=O)c2nc(SCc3ccc(C)cc3)ncc2Cl)sc2c1CCCC2 | -1% | -5% | -1% | . | . | .
O=C(O)c1cc(-c2ccc(N3CCOCC3)cc2)nn1-c1ccccc1Cl | -15% | 0% | ? | ? | . | 6%
CCCCC(Sc1nc2cc3c(cc2c(=O)n1CCCC(=O)NCc1ccc2c(c1)OCO2)OCO3)C(=O)OCC (stereo not given) | 7% | 3% | 8% | . | . | .
O=C(Nc1ccc(C(=O)O)cc1)Nc1cccc([N+](=O)[O-])c1 | -25% | -6% | -17% | 4% | -8 | 11%
COc1ccc(C(=O)/C=C/c2ccc(F)cc2)c(OC(=O)c2ccc([N+](=O)[O-])cc2)c1 | 13µM*[quencher] | 0% | 10µM* | 1% | -24 | -21%[46.1 µM]
COc1cc(OC)c(NC(=S)Nc2cccc(C(C)=O)c2)cc1Cl | ? | 0% | ? | -1% | 25 | -13%[46.1 µM]
ClCc1csc(-c2ccc(Cl)cc2)n1 | -10% | 1% | -11% | -28% | -113* | 10%
COC(=O)COc1cccc(NS(=O)(=O)c2ccc(NC(C)=O)cc2)c1 | -6% | 4% | -2% | -2% | -88* | 4%[46.1 µM]
CCC1=NN2C(=N)/C(=C/c3c(C)nn(-c4ccccc4)c3Cl)C(=O)N=C2S1 | 11% | -3% | -12% | -5% | 2 | -18%
COC(=O)C1=CC(C(=O)c2cccs2)=NN(c2ccc(OC)cc2)C1C(=O)OC (stereo not given) | ? | -4% | 14µM* | 1% | 35 | ?
Cc1cc(NC(=O)c2ccc([N+](=O)[O-])o2)ccc1NC(=O)c1ccco1 | -20% | 4% | 14µM* | 7% | . | -26%
COc1ccc(NC(=O)c2cc(S(=O)(=O)N3CCCC3)oc2C)cc1 | -9% | -5% | -5% | 5% | . | -12%
COC(=O)c1c(-c2cccs2)csc1NC(=O)c1ccc(C)cc1 | -25% | ? | 32µM* | . | . | .
SMILES | Tau fluor counter | Tau fibril FP | Tau fibril ThT | KDM4E inh | PNC inhibitor | NPSR antagonist
Nc1cc(S(=O)(=O)C(F)(F)F)ccc1C(=O)O | -1% | 3% | -7% | -5% | -127* | 4%[46.1 µM]
O=C(NC1CCCCC1)C(c1ccc(O)c(O)c1)N(C(=O)Cn1nnc2ccccc21)c1cccc(O)c1 (stereo not given) | -6% | -4% | -7% | 16µM* | . | -31%
CCOc1ccc(C2C(C(=O)Nc3ccccc3C)=C(C)Nc3nnnn32)cc1 (stereo not given) | -23% | ? | -18% | . | . | .
O=C1c2ccccc2C(=O)N1/N=C/c1ccc(O)c(O)c1O | ? | 6.3µM* | 4µM* | 2.2µM* | . | 0%
CCc1ccc(CNC(=O)c2c3c(nc4ccccc24)C(=O)N(C2CCCCC2)C3)cc1 | -10% | 6% | ? | . | . | .
O=C(N/N=C/c1ccc(O)cc1)c1nc(-c2ccccc2)n(-c2ccccc2)n1 | -9% | 8% | -17% | 4% | -100* | -21%
CC1=CC(C)(C)N2C(=O)C3(C(C#N)=C(N)Oc4cc(O)ccc43)c3c(C)c(C)cc1c32 (stereo not given) | ? | ? | -18% | 3% | 37 | ?
Cc1ccc(-c2cc(C(F)(F)F)n3ncc(C(=O)N4CCCc5ccccc54)c3n2)cc1 | 8% | 7% | -3% | -1% | -100* | -13%[46.1 µM]
Oc1c(C=C2N=c3ccccc3=N2)sc(=S)n1C1CCCC1 | 2% | 1% | 4% | 1% | 14 | -3%
Cc1cc(C(=O)O)ccc1N/C=C1\CCCC(C)C1=O (stereo not given) | -5% | 2% | -15% | -5% | -5 | -4%[46.1 µM]
Cc1cc(C)c2oc(C(=O)Nc3c(C(=O)c4ccccc4)oc4ccccc34)cc(=O)c2c1 | -7% | 0% | -5% | . | . | .
CCCCCCCC[n+]1cccc(C(=O)N(CC)CC)c1 | 0% | 6% | 2% | 0% | -124* | 8%
Oc1cccc(/C=N/NC(=S)NCCN2CCOCC2)c1O | -13% | -4% | -21% | 25µM* | . | -1%
COC(=O)N/N=C/c1c[nH]c2ccccc12 | 1% | 3% | -4% | 8% | 17 | -3%
CN1CCN(C2=Cc3ccccc3Sc3cc(F)c(F)cc32)CC1 | ? | 12% | ? | 3% | -88* | ?
N#C/C(=C\c1coc2ccccc2c1=O)C(N)=S | -10% | -7% | -14% | ? | . | -34%
CCCCc1ccc(-n2nc3cc(C)c(NC(=O)Cc4ccccc4)cc3n2)cc1 | 40µM*[quencher] | ? | 32µM* | . | . | .
Cc1c(Br)c(O)c(Br)c2sc(=O)oc12 | ? | ? | 11µM* | 32µM* | . | -16%
COc1ccc(OC)c(NC(=O)c2ccc3c(c2)c(C)c(C)n3Cc2ccc(F)cc2)c1 | ? | 6% | -9% | . | . | .
O=C(CNC(=O)c1ccncc1)N/N=C/c1ccccn1 | -5% | 0% | -8% | -7% | . | 17%
